Screens as filed in PubChem.
V-ATPase pH = regulators of yeast V-ATPase proton pumping, primary screen, pHLuorin cytosolic pH fluorescence | S. cerevisiae | response, % at 10 µM | 350,000 compounds, 0.37% hits; in the data active means response mostly above about 7.3%, no sharp cut-off; inactive means mostly below about 5.4%; further: actives read high
Mot1-301 SUMO = yeast Mot1-301 growth rescue at high temperature, primary screen, SUMOylation pathway inhibitor project, S. cerevisiae, ATP luminescence, 38.5C | 320,000 compounds, 1% hits | S. cerevisiae Mot1-301 growth rescue; percent above DMSO median, 100 means doubled | growth rescue, % at 18.8 µM | AID 2716, 2010;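 active means every valid replicate shows activation above 250% relative to neutral control wells; inactive means the rest, any valid replicate at or below 250%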;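 further: OY570 slx delta 5 strain wells were the positive control but not used for scaling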
ATG4B inh = ATG4B protease inhibitors, primary screen, biochemical, fluorescence, uHTS; Cysteine protease ATG4B (Homo sapiens), Q9Y4P1; ATG4B cleavage of LC3-PLA2, NBD-HPC fluorescence, 1 h; inhibition, % at 8.33 µM; 340,000 compounds, 0.51% hits; AID 504462, 2011; in the data active means inhibition above about 40%
Target sequence (Q9Y4P1 whole entry, looked up): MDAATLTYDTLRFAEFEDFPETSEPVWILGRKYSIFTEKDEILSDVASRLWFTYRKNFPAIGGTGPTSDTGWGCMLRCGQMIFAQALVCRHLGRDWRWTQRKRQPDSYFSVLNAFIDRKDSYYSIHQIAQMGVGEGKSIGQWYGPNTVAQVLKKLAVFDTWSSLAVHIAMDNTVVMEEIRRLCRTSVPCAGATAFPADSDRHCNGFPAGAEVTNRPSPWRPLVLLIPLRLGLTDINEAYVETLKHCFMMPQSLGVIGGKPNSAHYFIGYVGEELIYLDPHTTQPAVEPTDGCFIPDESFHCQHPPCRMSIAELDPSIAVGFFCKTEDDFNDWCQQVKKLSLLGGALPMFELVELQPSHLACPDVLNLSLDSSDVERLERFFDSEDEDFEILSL
AI-2 QS modul = Vibrio harveyi AI-2 quorum sensing modulators, primary screen, JMH597 strain, luminescence/OD600 ratio; Vibrio harveyi JMH597 AI-2 luminescence/OD600 ratio, 9 h; active compounds read low; strain lacks LuxN and CqsS sensors; 0 = neutral-control median; activity change, % at 7.5 µM; 300,000 compounds, 0.4% hits; AID 2094, 2009; in the data active means activity change below about -75%, passing the limit was not always enough;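 further: luminescence divided by OD600 gain over 9 h not by final OD600 alone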
Efflux pump mplx = inhibitors of Candida efflux pumps in yeast, primary screen, S. cerevisiae, Nile Red, multiplex. S. cerevisiae Candida pump triplex. 330,000 compounds, 0.44% hits. inhibition, % at 10 µM;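 active means plate passing quality check with inhibition over a set limit, or well fluorescence over plate mean plus 4 SD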;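 further: Nile Red retained in pooled yeast measured as flow cytometry median fluorescence; 0% = buffer negative control and 100% = Enniatin B positive control; higher means more Nile Red kept so more efflux inhibition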
Yeast cmpd fluor = compound fluorescence in yeast efflux pump counter-screen. shares compounds with Efflux pump mplx. S. cerevisiae AD/pABC3, flow cytometry. fluorescence ratio to DMSO, % at 10 µM. 1,700 compounds, 4% hits. AID 588517;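 active means fluorescence ratio to DMSO above its plate's cutoff, the plate mean ratio plus 5 SD, cut at about 210% in these data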;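 further: unstained yeast with no Nile Red so the signal is compound autofluorescence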
CaMdr1 efflux inh = inhibitors of Candida albicans Mdr1 efflux, confirmation, flow cytometry, singleplex, Cherry Pick1 set; shares compounds with Efflux pump mplx; S. cerevisiae AD/CaMDR1, Nile Red efflux; inhibition, % at 10 µM; 1,700 compounds, 1% hits; AID 588518, 2011; in the data active means inhibition above about 26%;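 further: 0% = DMSO vehicle and 100% = reference inhibitor; higher means more Nile Red retained so more efflux inhibition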
Cdr2 pump inh = inhibitors of Candida albicans Cdr2 efflux pump, confirmation, S. cerevisiae AD/CaCDR2, flow cytometry, cherry pick 1, singleplex | Nile Red retention | Nile Red retention ratio vs DMSO, % at 10 µM | shares compounds with Efflux pump mplx | 1,700 compounds, 4% hits; in the data active means Nile Red retention ratio vs DMSO above about 190%;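 further: higher ratio means more blocking of Cdr2 efflux of the dye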
CaCdr1 efflux inh = inhibitors of Candida albicans Cdr1 efflux pump, confirmation, S. cerevisiae AD/CaCDR1, flow cytometry, cherry pick 1, singleplex; shares compounds with Efflux pump mplx; Nile Red efflux; inhibition, % at 10 µM; 1,700 compounds, 1% hits; AID 588522, 2011;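 active means inhibition above the screen-wide mean plus twice its standard deviation, cut at about 32% in these data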
Active calls of the source: *; i = inactive; nt = not tested or not shown. Most compounds without a hit are left out; they make up all but 2.5% or so of the library.

SMILES | V-ATPase pH | Mot1-301 SUMO | ATG4B inh | AI-2 QS modul | Efflux pump mplx | Yeast cmpd fluor | CaMdr1 efflux inh | Cdr2 pump inh | CaCdr1 efflux inh
Cc1ccc(Cn2nnc3c(=O)[nH]c(C4CCN(S(=O)(=O)c5ccccc5F)CC4)nc32)cc1 | 1 | -12 | -4 | 12 | 0 | 104 | 0 | 106 | 0
COc1cccc(-c2sc3cc(OC)c(OC)cc3c2-c2ccc(OCCN3CCCCC3)cc2)c1 | -1 | nt | -6 | nt | 1 | 98 | 0 | 116 | 0
CCOCCCNC(=O)c1ccc(NC(C)=O)cc1 | 1 | 17 | -7 | 24 | 0 | nt | nt | nt | nt
CCc1cc2c(-c3ccccc3)cc(=O)oc2c(CN2CCOCC2)c1O | -5 | -3 | -9 | 4 | 0.8* | 106 | 0 | 118 | 0
Cc1oc2cc3oc(=O)c(CCC(=O)NCCN4CCOCC4)c(C)c3cc2c1C | 0 | 130 | -11 | -2 | 0 | nt | nt | nt | nt
O=C1NC(=S)S/C1=C\c1ccc(SCc2ccco2)o1 | 2 | 47 | 67* | nt | 4.7* | 125 | 0 | 157 | 0
COc1ccc(CCN2C(=O)C3C4CC(C5C(C(=O)NN)=NOC45)C3C2=O)cc1OC (configuration not stated) | -4 | 176 | 7 | -1 | 0 | nt | nt | nt | nt
Oc1c(Cl)cc(Cl)cc1/C=N/c1nccs1 | -5 | 107 | -4 | 25 | 0 | nt | nt | nt | nt
C[n+]1ccccc1N1CCN(c2ccccc2Cl)CC1 | -2 | 0 | 4 | -12 | 0 | nt | nt | nt | nt
CCCc1nnc(SCC(=O)Nc2cccc(Cl)c2Cl)o1 | 3 | -2 | 2 | 8 | 0 | nt | nt | nt | nt
O=C(Cc1ccc(Cl)cc1)Nc1ccc(Br)cc1 | 0 | 19 | -7 | -30 | 0 | nt | nt | nt | nt
Cn1c(=O)c2cc(S(=O)(=O)NCCC(=O)NC3CCCCCCC3)ccc2n(C)c1=O | -5 | 8 | -4 | 9 | 8.2* | 98 | 0 | 102 | 0
O=c1[nH]c(Nc2ccccc2)cc2cc(Br)ccc12 | 1 | 115 | 36 | 20 | 0 | nt | nt | nt | nt
Cc1ccc(Nc2c(-c3ccc(N4CCOCC4)cc3)nc3ncccn23)cc1C | -1 | i | 13 | -3 | 0 | nt | nt | nt | nt
CC(CC(=O)c1cccs1)CC(=O)c1cccs1 | 0 | 24 | -6 | 5 | 0 | nt | nt | nt | nt
COc1cc(NC(=S)Nc2ccc(Br)cc2Cl)c(OC)cc1Cl | -1 | 6 | 14 | 16 | 0 | nt | nt | nt | nt
CC(C)N(C)CCOC(=O)c1ccccc1Br | 2 | 10 | 2 | 4 | 13* | 131 | 2 | 163 | 2
CCCNC(=O)CN1C(=O)NC(c2ccccc2)(c2ccccc2)C1=O | 4 | -7 | -1 | -72 | 0 | nt | nt | nt | nt
Cc1cc(OCc2cc(C(=O)N(C)C(C)c3ccccn3)no2)cc(C)c1Cl (configuration not stated) | 4 | -3 | 21 | 14 | 0 | nt | nt | nt | nt
O=C(C1CCC1)N1CCc2cc(S(=O)(=O)Nc3ccc4c(c3)OCCO4)ccc21 | -1 | -2 | -13 | 8 | 0 | 112 | 0 | 95 | 0
